MLL AF4-AF9 inh = blocks AF4 peptide binding to human AF9; P42568; 350,000 compounds, 0.47% hits; AlphaScreen, biotin-AF4 peptide binding to FLAG-AF9; AID 651704; inhibition, % at 10 µM;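 active = every replicate reaching a set inhibition limit, whatever the replicate mean, cut at about 25% in these data; inconclusive = mean inhibition reaches that limit but some replicates miss it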;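 note: 0% = plate neutral control median and 100% = total signal loss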
dFosB activator = mouse delta FosB homodimer activation | P13346 | purified delta FosB, TAMRA-CDK5 oligo fluorescence polarization; percent of positive-control signal above neutral wells | activation, % at 25 µM | 340,000 compounds, 0.99% hits;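 active = mean activation above about 17%, with every replicate also reaching it, limit read from the data, passing the limit was not always enough; inconclusive = only one of the two conditions met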
RAD54 branch = RAD54 (human) branch migration inhibition | Q92698 | RAD54 Holliday junction branch migration, FAM/BHQ fluorescence | inhibition, % at 10.4 µM | 360,000 compounds, 0.14% hits | AID 602329;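 active = mean normalized replicate activity at least 40 and at least half of replicates scoring 40 or more; inconclusive = only one of the two criteria met; inactive = mean below 40 and under half of replicates reaching 40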;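 note: 0% = median of neutral control wells and 100% = median of positive control wells; inhibitors cause a drop in the FAM fluorescence signal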
Target sequence (Q92698 whole entry, looked up): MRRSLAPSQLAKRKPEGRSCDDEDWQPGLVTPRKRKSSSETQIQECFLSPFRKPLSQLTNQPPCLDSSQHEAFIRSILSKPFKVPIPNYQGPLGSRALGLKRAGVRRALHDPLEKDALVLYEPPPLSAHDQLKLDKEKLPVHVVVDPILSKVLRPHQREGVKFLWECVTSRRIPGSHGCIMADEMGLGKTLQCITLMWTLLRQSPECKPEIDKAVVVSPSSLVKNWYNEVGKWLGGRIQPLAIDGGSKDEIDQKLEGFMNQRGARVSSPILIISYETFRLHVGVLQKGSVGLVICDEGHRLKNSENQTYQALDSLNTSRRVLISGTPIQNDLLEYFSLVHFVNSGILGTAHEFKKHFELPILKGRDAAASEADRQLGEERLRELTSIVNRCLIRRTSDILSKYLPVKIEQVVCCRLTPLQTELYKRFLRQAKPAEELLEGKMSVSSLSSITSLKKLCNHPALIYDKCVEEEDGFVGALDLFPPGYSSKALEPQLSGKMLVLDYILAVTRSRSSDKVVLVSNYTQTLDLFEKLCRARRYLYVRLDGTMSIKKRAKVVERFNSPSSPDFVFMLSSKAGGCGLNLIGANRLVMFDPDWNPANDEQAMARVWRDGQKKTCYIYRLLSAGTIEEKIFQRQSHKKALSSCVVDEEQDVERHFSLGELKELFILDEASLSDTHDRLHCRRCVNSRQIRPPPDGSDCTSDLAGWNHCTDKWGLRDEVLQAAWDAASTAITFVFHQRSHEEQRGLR
RAD52 inh = inhibitors of human RAD52 DNA annealing. P43351. recombinant RAD52 DNA annealing, FRET fluorescence. inhibition, % at 18.7 µM. 360,000 compounds, 0.46% hits;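 active = every replicate showing at least 50% inhibition; inconclusive = mean inhibition at least 50% but not in every replicate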
GSIS activator = GLuc luminescence reporter in INS-1E cells, primary screen for activators of glucose-dependent secretion of insulin | INS-1E GLuc reporter insulin secretion, 2-3 h | activation, % at 16.6 µM | 370,000 compounds, 0.61% hits | AID 743287;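 active = lowest replicate activation of at least 40%, so every replicate reaches that level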;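 note: 0% = median of neutral control wells and 100% = median of IBMX positive control wells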
DENV2 CPE = protects cells from dengue virus 2 cytopathic effect; DENV2-infected cells, cytopathic effect rescue, plate reader; CPE inhibition, % at 9.99 µM; 350,000 compounds, 1.7% hits; AID 651640; in the data active = CPE inhibition above about 20%, passing the limit was not always enough; inconclusive = no clear call, values can overlap the other calls; tested in BHK-21 cells;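 note: 0% = median of neutral control wells and 100% = median of positive control wells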
RAD52 DNA ctr = DNA binding artifact in RAD52 counter-screen. 1,000 compounds, 8% hits. Salmon sperm DNA/acridine orange FP displacement. AC50, µM. AID 652128. shares compounds with RAD52 inh;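 active = fitted half-maximal concentration for signal loss at or below twice the highest dose tested, in every separate run, actives reach about 64 µM in these data; inconclusive = runs disagree, or flat partial signal loss, or poor fit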
An asterisk follows results filed as active; i = inactive; ? = inconclusive; . = not tested or not shown; ! = a repeat was not active. Sampled rows, rich in hits. Any-hit rate of the full collection: about 3.1%.

SMILES | MLL AF4-AF9 inh | dFosB activator | RAD54 branch | RAD52 inh | GSIS activator | DENV2 CPE | RAD52 DNA ctr
COc1ccc(CSc2n[nH]c(C)n2)cc1[N+](=O)[O-] | . | 1.2 | . | . | -4.3 | . | .
CN1CCN(C2CCN(Cc3ccc(O)c4ncccc34)CC2)CC1 | 47.1* | 4.9 | 16.2 | 91.8* | . | . | i
C/C=C/c1ccc2c(c1)O[C@@H](CN(C)Cc1ccc(C(=O)O)cc1)[C@@H](C)CN([C@H](C)CO)S2(=O)=O | -3.5 | . | -5.6 | 20.3 | 29.6 | 14.4 | .
CC(=O)Nc1cccc(/C(C)=N/NC(=S)NC(C)C)c1 | 2.3 | 3.8 | . | -15.7 | -3.9 | 12.3 | .
O=C(CSc1ccccc1)N/N=C/c1ccccc1O | 0.4 | 1.4 | . | -5.5 | -3.0 | -1.6 | .
CC(Sc1nnc(NC(=O)c2cc3ccccc3oc2=O)s1)c1ccccc1 (stereo not drawn) | 0.5 | -6.7 | 7.0 | 53.4* | 0.4 | 5.9 | i
CN1C(=O)c2cc(NC(=O)c3ccccc3F)ccc2OC[C@H]2O[C@H](CC(=O)NCc3ccc4c(c3)OCO4)CC[C@@H]21 | -0.7 | . | 0.5 | 7.6 | -14.4 | -0.3 | .
Cc1cc(N2CCN(C)CC2)nc2ccc(NC(=S)N3CCCCCC3)cc12 | 5.1 | 1.6 | 18.4 | 51.8* | 18.6 | 5.0 | i
CN(C)CCN(C(=O)c1ccc2ccccc2c1)c1nc2cc3c(cc2s1)OCCO3 | 49.9* | 15.1 | 34.0 | 69.1* | 32.3 | -9.0 | i
COc1ccccc1CN1[C@H](CO)[C@@H](c2ccccc2)C12CN(C(C)=O)C2 | 0.0 | . | . | -20.4 | 16.1 | 11.6 | .
CC(C)NC(=O)N(C)C[C@@H]1Oc2cc(-c3ccncc3)ccc2S(=O)(=O)N([C@@H](C)CO)C[C@H]1C | -3.0 | . | 0.1 | 18.6 | 8.2 | 11.0 | .
Cc1c(C(=O)Nc2ccc(S(=O)(=O)N(C)C3CCN(C)CC3)cc2)oc2c(Cl)cccc12 | 15.5 | -44.0 | 8.6 | 69.5* | -5.1 | -3.9 | i
CCOc1ccc2nc(N(CCCN(C)C)C(=O)c3ccc(S(=O)(=O)N4CCc5ccccc5C4)cc3)sc2c1 | -2.4 | 3.1 | -2.5 | 59.1* | -37.3 | 4.7 | i
CCCNC(=O)N1[C@@H]2CN(C(=O)Nc3ccc(F)cc3)c3ccccc3[C@@H]2[C@@H]1CO | 0.6 | . | 3.9 | -4.9 | -6.8 | -2.9 | .
CC1Cc2ccccc2N1C(=O)c1ccc(N2CCCCC2)c([N+](=O)[O-])c1 (stereo not drawn) | ? | -9.6 | 10.6 | -17.2 | -6.9 | -1.9 | .
CCN(CC)CCC(=O)Nc1cccc2c1C(=O)c1ccccc1C2=O | 11.4 | 35.0* | 94.5* | 78.5* | . | -11.3 | 9.04µM*
CO[C@@H](CN(C)S(=O)(=O)c1ccc(C)cc1)[C@H](C)CN(Cc1ccccc1Cl)[C@@H](C)CO | -0.3 | . | -5.2 | 4.2 | -6.5 | 2.8 | .
CCC[C@@H](CN1CCC[C@H]1CN1C(N)=NC[C@H]1CC(C)C)N1C[C@@H](Cc2ccccc2)N(CCc2ccc(Cl)c(Cl)c2)C1=N | 33.3* | 3.1 | 16.6 | 64.9* | 39.4 | 55.2* | i
Cc1ccc2nc(N(CCCN(C)C)C(=O)CN3C(=O)c4ccccc4C3=O)sc2c1 | 19.0 | ? | . | 62.0* | -11.1 | . | i
O=C1C(O)=C(O)C(=O)c2ccccc21 | -10.1 | -1.3 | -6.9 | -6.2 | . | ? | .
CN(C)CCCn1c2c3ccccc3ccc2c2oc(=O)c3ccccc3c21 | -16.0 | 73.4* | . | 63.8* | 79.8* | 2.8 | i
Fc1ccccc1-c1csc(-c2cccnc2)n1 | 0.6 | -13.5 | 2.2 | -0.3 | 8.9 | 5.2 | .
COCCNCC(O)CON=C1c2ccccc2-c2ccccc21 (stereo not drawn) | 1.2 | -12.7 | . | -13.2 | 7.1 | -5.4 | .
CN(C)C(=O)C[C@H]1CC[C@@H]2[C@@H](COc3ccc(NC(=O)NCc4ccccc4)cc3C(=O)N2C)O1 | -2.4 | . | -6.4 | 0.5 | 7.1 | 6.3 | .
COc1ccccc1NC(=O)c1ccc(Br)o1 | . | 6.4 | -2.2 | . | . | . | .
SMILES | MLL AF4-AF9 inh | dFosB activator | RAD54 branch | RAD52 inh | GSIS activator | DENV2 CPE | RAD52 DNA ctr
CCOC(=O)c1cnc(SCC(=O)Nc2cc(OC)cc(OC)c2)nc1N | . | -0.5 | 1.4 | . | . | . | .
CN(C)CCCN(C(=O)/C=C/c1cccs1)c1nc2ccc(F)cc2s1 | 14.5 | -109.2 | 21.2 | 58.4* | -24.1 | -3.9 | i
Cc1ccc(-n2nnnc2SCC(=O)Nc2ccc3c(c2)OCCO3)cc1C | . | -2.1 | -5.7 | . | . | . | .
C[C@@H]1CN([C@H](C)CO)C(=O)c2cccc(NC(=O)C3CCOCC3)c2O[C@@H]1CN(C)S(=O)(=O)c1cccs1 | -4.7 | . | -7.5 | -10.8 | 4.3 | -8.7 | .
CCCCCCCCCCCCCCCC[n+]1cccc2ccccc21 | 26.1* | -136.1 | . | 89.7* | 159.2* | -4.0 | 31.8µM*
COc1ccc(OC)c2sc(N(CCN(C)C)C(=O)/C=C/c3cccs3)nc12 | 11.1 | 40.0* | 89.6* | 101.1* | 15.1 | -4.3 | i
CC(NC(=O)CCc1ccccc1)c1ccc2c(c1)OCO2 (stereo not drawn) | -8.8 | 0.6 | 3.6 | 108.3* | -23.5 | 28.6* | i
CCC(=O)N1C[C@@H](C)[C@@H](OC)CN(C)C(=O)c2cc(NC(=O)C3CCCCC3)ccc2OC[C@@H]1C | 0.8 | . | -2.4 | 4.7 | 12.5 | -0.5 | .
Cc1cc(N2CCN(C)CC2)nc2ccc(NC(=S)N3CCN(c4ccc(Cl)cc4)CC3)cc12 | 17.5 | 9.6 | 19.6 | 89.6* | -20.9 | . | i
COc1cc2c(C)nc3c(c(C)nn3-c3ccccc3)c2cc1OC | -4.9 | -0.6 | -4.7 | -4.0 | 16.6 | 18.5 | .
COc1cccc(NC(=O)COc2ccc3c(c2)CCC3)c1 | -2.7 | -10.0 | . | -12.4 | -11.5 | 0.9 | .
O=C1c2cccc(NCCNCCO)c2C(=O)c2cccc(NCCNCCO)c21 | 46.0* | -20.8 | . | 63.2* | 5.8 | 2.5 | 4.04µM*
Cc1cc(C)c(CN2CCN(CCCn3cnc(C(=O)Nc4ccc(C)c(C)c4)n3)CC2)c(C)c1 | 11.2 | 13.1 | 4.6 | 55.8* | 40.6 | 9.6 | i
O=C(C[C@@H]1CC[C@H](NC(=O)C2CC2)[C@H](CO)O1)Nc1nccs1 | -2.8 | . | -0.6 | -0.7 | -0.8 | -4.1 | .
CC(=O)Nc1cccc(-c2cc(N3CCN(CCO)CC3)n3nccc3n2)c1 | 1.9 | . | -2.9 | 56.7* | -3.6 | -0.1 | i
CCC[C@@H](CN1CCC[C@H]1CN1C(N)=NC[C@H]1CC(C)C)N1C[C@@H]([C@H](C)CC)N(CCc2ccc(Cl)c(Cl)c2)C1=N | 25.4* | 4.6 | 19.7 | 50.6* | -1.0 | 4.7 | i
